PI4K2A inh: inhibitors of human PI4K2A. Q9BTU6. purified PI4K2A, ADP-Glo luminescence, 1 h; hits give low values. activity change, negative = inhibition, % at 76.9 µM. 420,000 compounds, 0.13% hits; in the data active means activity change below about -50%; inconclusive means mostly about -30% to -49%;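 further: -100% = wells without enzyme as full effect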
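ADP-Glo luminescence measured ADP generated by PI4K2A enzyme (4 ug/mL before mixing) with 1.2 mM PI substrate (pre-mix) and 300 microM ATP (pre-mix). Tris pH7.5 buffer with MgCl2, Triton X-100; 1 h reaction at ambient temperature.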
CtBP-E1A blk: inhibitors of CtBP/E1A interaction | AlphaScreen GST-E1A/His-CtBP binding, 1536-well; hits give low values | activity change, % (concentration not given with the values) | 340,000 compounds, 0.49% hits | AID 651724
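AlphaScreen with 125 nM GST-E1A and 125 nM His-CtBP (5X stocks) in Tris pH 8.0, 300 mM NaCl, BSA, Tween 20, TCEP. Compounds preincubated 2 h at 37 deg C, then glutathione donor/nickel acceptor beads added for 1 h at 37 deg C in dark.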
Six1-Eya2 inh: inhibitors of human Six1/Eya2 interaction | Q15475+O00167 | AlphaScreen GST-Six1/His-Eya2 binding, biochemical; hits give low values | activity change, % (test concentration not listed) | 360,000 compounds, 0.56% hits
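Compounds are tested against tagged Six1 and Eya2 proteins bridged by glutathione donor and nickel acceptor beads; after a one-hour incubation at 37 °C without light, AlphaScreen emission is recorded.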
Akt phos inh: Akt phosphorylation inhibition | 360,000 compounds, 0.32% hits | Neuro2A IGF-stimulated pAkt S473 HTRF, 20 min; hits give low values | AID 651550 | activity change, % for hits at 50 µM; in the data active means activity change below about -80%; inconclusive means mostly about -51% to -80%
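Single-point screen (50 µM final compound) in Neuro2A cells stimulated 20 min with 6 nM IGF at 37 deg C. After lysis, Ser473-phosphorylated Akt read by HTRF (ex 330 nm, em 615/665 nm) as the 665/615 ratio.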
PI5P4Ka inh: inhibitors of human PI5P4K alpha; P48426; PI5P4Kalpha enzyme, ADP-Glo luminescence, 60 min; hits give low values; max response, %; 330,000 compounds, 1.2% hits; active means max response of -50% or lower; inconclusive means between -30% and -50%; inactive means -30% or higher; further: value at the top dose of about 77 µM
Target sequence (P48426 whole entry, looked up): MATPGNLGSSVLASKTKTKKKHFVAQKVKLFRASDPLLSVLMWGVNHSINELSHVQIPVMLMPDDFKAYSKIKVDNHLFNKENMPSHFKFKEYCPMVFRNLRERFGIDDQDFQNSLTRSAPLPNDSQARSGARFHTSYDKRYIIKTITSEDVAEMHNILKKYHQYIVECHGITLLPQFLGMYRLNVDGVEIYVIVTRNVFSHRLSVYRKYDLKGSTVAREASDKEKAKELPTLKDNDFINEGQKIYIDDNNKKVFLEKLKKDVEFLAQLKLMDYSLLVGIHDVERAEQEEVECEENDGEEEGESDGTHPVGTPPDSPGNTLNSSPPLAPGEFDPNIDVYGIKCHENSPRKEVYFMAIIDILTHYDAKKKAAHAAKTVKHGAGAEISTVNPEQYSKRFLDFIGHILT
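ADP-Glo luminescence end-point after a 60 min room-temperature kinase reaction. PI5P4Kalpha and substrate in HEPES pH 7.4 buffer with EGTA, 0.1% CHAPS and 5% DMSO; ATP at 5 microM final.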
The depositor's hits bear a star; i = inactive; ? = inconclusive; · = no result shown. Only some compounds are listed: those with a hit (about 1.8% of all), similar ones and a draw of the others. Unless noted, no stated cut-off is given here; in the data, active means activity change below about -65%; inconclusive means mostly about -30% to -63%; inactive means weaker than that. Unless noted, on the % scale 0 is the no-effect control and ±100 the full control effect.

SMILES | PI4K2A inh | CtBP-E1A blk | Six1-Eya2 inh | Akt phos inh | PI5P4Ka inh
Cc1n[nH]c(=S)n(NC(=O)/C=C/C(=O)Nn2c(=S)[nH]nc(C)c2=O)c1=O | -4.0 | ? | -88.3* | i | ?
CCN(CC(=O)Nc1ccc(NC(C)=O)cc1)C(=O)c1cc2c(s1)CCCCC2 | -0.3 | 6.5 | -1.7 | i | 4.6
CCCCc1nc2cc(C(=O)N(C)CCc3cn[nH]c3)ccc2o1 | -5.1 | · | 10.9 | i | 0.2
Cn1c(=O)c2c(nc(NCC(O)CO)n2CCc2ccccc2)n(C)c1=O (stereo unspecified) | 1.9 | 1.3 | -9.2 | i | -4.1
O=C(Cn1ncc(Cl)c(Cl)c1=O)c1ccc2c(c1)OCCO2 | 3.2 | 7.3 | -2.9 | i | -25.4
COc1ccc(/C=C2\SC(=S)N(CCCC(=O)Nc3ccccc3C(=O)O)C2=O)cc1OC | -0.8 | -9.3 | -1.2 | i | -64.3*
Cc1[nH]n2c(=O)c3c(nc2c1-c1cccc2ccccc12)CCC3 | 0.3 | 3.2 | -6.8 | -114.1%* | -7.7
O=C(Nc1ccc(COc2ccccc2)cc1)Oc1ccccc1N1CCOCC1 | -0.9 | 1.8 | -0.4 | i | -4.4
CCOc1ccc(C2C3=C(Nc4nc(N)[nH]c(=O)c42)c2ccccc2C3=O)cc1 (stereo unspecified) | -28.2 | -4.4 | -71.6* | i | 2.8
COc1ccc(C(=O)CSc2nnc(CNc3nc(-c4ccccc4)cs3)n2C)cc1 | 2.0 | -69.9* | -70.9* | i | -3.6
O=C(O)C(Cc1ccccc1)N1C(=O)/C(=C/C=C/c2ccco2)SC1=S (stereo unspecified) | -27.5 | 5.2 | ? | i | -98.8*
Cc1ccc(NC(=O)CN2C(=O)S/C(=C/c3ccc(O)c([N+](=O)[O-])c3)C2=O)cc1C | -2.9 | -5.4 | ? | i | -57.6*
Cc1sc2nc(-c3ccccn3)[nH]c(=O)c2c1-c1ccccc1 | -2.8 | -83.3* | ? | i | -13.3
CC1=NN(c2ccccc2)C(=O)C1 | ? | -5.0 | 4.5 | i | 1.5
COc1ccc(C(=O)OCC(=O)N2CCc3ccccc32)cc1S(=O)(=O)N1CCOCC1 | -0.9 | -6.1 | -14.3 | i | 2.2
Cc1[nH]n2c(=O)c3c(nc2c1-c1ccccc1)CCCC3 | 6.0 | -7.7 | -13.4 | i | 1.2
CC(/C=C/c1ccco1)=N\NC(=O)c1cc(Cl)ccc1O | -5.7 | -23.6 | -9.2 | i | -80.1*
C/C=C/c1ccc(OCC(=O)OCC2=C(C(=O)OCC)C(C)NC(=O)N2)c(OC)c1 (stereo unspecified) | -8.6 | -13.9 | 23.2 | i | -0.7
Cc1cccc2cc3c(nc12)SC(=NCC1CCCO1)N(Cc1ccco1)C3 (stereo unspecified) | -11.7 | -7.6 | -17.6 | i | -55.2*
O=C(CNc1ccc2ccccc2c1)N/N=C/c1ccc(OC(=O)/C=C/c2ccco2)cc1 | 1.0 | -66.6* | ? | i | -3.0
CCn1c(SCC(=O)NCc2ccc3c(c2)OCO3)nnc1-c1cccs1 | -0.8 | -2.4 | -0.4 | -96.0%* | ·
CC1=NN(c2ccc(N)cc2)C(=O)C1 | -66.0* | 5.3 | ? | i | -23.4
Cc1ccc(SCCC(=O)NCCSCc2ccco2)cc1 | -0.4 | 3.5 | -9.0 | i | -8.7
CCc1ccc(/C(C)=N/NC(=O)CNC(=O)/C=C/c2ccco2)cc1 | -26.2 | -1.8 | ? | i | -84.3*
CC1(C)CC(=O)c2cc(C(=O)O)c(=O)n(-c3ccccc3)c2C1 | -2.0 | -0.5 | -86.8* | i | 0.3
SMILES | PI4K2A inh | CtBP-E1A blk | Six1-Eya2 inh | Akt phos inh | PI5P4Ka inh
CCC(=O)Nc1ccc(C(=O)Cn2ncc(Cl)c(Cl)c2=O)cc1 | -15.4 | · | -1.0 | i | -55.7*
Cc1cc(NC(=O)CSc2n[nH]c(=O)[nH]c2=O)ccc1Br | 5.4 | · | 1.6 | i | 1.2
CCN1/C(=C/C=C/c2oc3ccc(-c4ccccc4)cc3[n+]2CC)Oc2ccc(-c3ccccc3)cc21 | 4.0 | 18.8 | 11.9 | i | -57.1*
COc1ccc(CC(=O)OCn2nnc3ccccc3c2=O)cc1 | -56.7* | 6.5 | 0.0 | i | 1.1
NC(CO)c1csc(Nc2ccc(C(F)(F)F)cn2)n1 (stereo unspecified) | 0.0 | -73.8* | ? | i | 4.8
CC(=O)Nc1ccc(NC(=O)Cn2c(-c3ccc(F)cc3)cnc2SCC(=O)Nc2c(C)cccc2C)cc1 | -2.5 | -5.7 | 2.5 | i | -1.0
O=C(CSc1ccc(-c2ccco2)nn1)c1cccc([N+](=O)[O-])c1 | -28.9 | 4.2 | -28.9 | i | -64.4*
COc1ccc(Oc2ccc3c(C(F)(F)F)cc(C(F)(F)F)nc3n2)cc1 | -2.8 | 5.1 | -6.6 | i | ·
COc1cccc(/C=N\NC(=O)C2C(=O)NCC2c2ccccc2)c1O (stereo unspecified) | 1.0 | -89.8* | -86.5* | i | 7.2
Nc1ccc(O)c2c1C(=O)c1ccccc1C2=O | -28.7 | -86.0* | -84.5* | i | -96.5*
CCN(CC)C(=O)C1=C(C)N(CCCOC)C(=O)C(CC(=O)NCc2cccc3ccccc23)C1 (stereo unspecified) | 3.3 | 1.6 | 4.9 | i | -9.1
N#Cc1c(NC(=O)CCC(=O)O)sc2c1CCCCC2 | -5.2 | -9.0 | -7.8 | i | -73.6*
Cc1cc(NC(=O)CCc2ccc(C)o2)no1 | -7.8 | -18.0 | -76.9* | i | 1.1
Cc1c(C(=O)O)sc2nc(/C=C/c3cccc(O)c3)[nH]c(=O)c12 | 2.3 | ? | ? | i | -76.8*
CC(C)CSC1=NSC2=NC(=O)/C(=C\c3coc4ccccc4c3=O)C(=N)N12 | 1.2 | -4.6 | 3.5 | i | ?
O=C(O)c1ccc2c(=O)n(-c3ccccc3)c(=S)[nH]c2c1 | -4.8 | 10.8 | 2.7 | i | -11.6
COc1ccc(-c2nnc(Nc3ccc(OC)c(C(=O)N4CCCCC4)c3)c3ccccc23)cc1 | -3.2 | -7.3 | -10.8 | i | 5.2
Cc1cc2nc(-c3ccc(SCc4ccc(C(=O)O)cc4)nc3)[nH]c2cc1C | 0.2 | -23.8 | ? | i | -64.2*
Cc1ccc(C)c(SCC(=O)NCC(c2ccco2)N2CCCCC2)c1 (stereo unspecified) | 0.2 | 9.1 | -9.6 | i | 0.1
CC(/C=C1\SC(=S)N(CCCC(=O)Nc2ccc(C(=O)O)c(O)c2)C1=O)=C\c1ccccc1 | -2.8 | ? | -16.4 | i | ?
CCN(CC)c1ccc(NC(=O)CSc2ccsc2[N+](=O)[O-])c(C)c1 | -4.6 | -21.2 | -21.9 | i | ?
O=[N+]([O-])c1ccc(O)c(C=Nc2cccc3ccccc23)c1 | -5.7 | -10.1 | -4.6 | i | -26.5
COC1=CC(=Cc2c(N)n3nc(CC(=O)N4CCCCC4)sc3nc2=O)C=C(OC)C1=O | 1.6 | -8.4 | -4.0 | i | -58.5*
COc1ccc(-c2cc(C(=O)N3CCN(C(=O)c4ccco4)CC3)[nH]n2)cc1 | -8.8 | · | 4.0 | i | -17.4
Cc1ccc(/C=C/C(=O)NCc2ccccn2)o1 | -1.7 | -0.5 | -1.8 | i | -63.6*
O=C(CSCC(=O)NN=Cc1ccccc1O)NN=Cc1ccccc1O | 5.0 | -4.0 | -82.6* | i | -0.9
COc1cccc(C(=O)NCCCNC(=O)c2cccc(OC)c2)c1 | -4.8 | 2.5 | -3.7 | i | -4.1
N#CCC[C@@H]1CC[C@]2(CCCN(Cc3ccccc3)C2)O1 | 4.3 | · | · | · | ·
CCC(=O)/C=C1/Sc2ccc(OC)cc2N1CCO | 3.5 | -1.7 | -13.8 | i | -50.7*
